Our source for the z-score values is PubChem BioAssay.

This test is described as follows: MM1S cell viability effects, profiling panel, calcein-AM fluorescence, 48 h, basal (AID 1165).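 Also: viability of MM1S multiple myeloma cells under basal unstimulated conditions; test concentration not given here.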 The following applies: higher = more signal.
Consider `CC(C)C[C@@H]1NC(=O)[C@@]23C(=O)N[C@@H](Cc4ccccc4)C2[C@H](C)[C@@]2(C)O[C@H]2C3/C=C/C/C=C\CNC(=O)[C@@H](C)NC1=O` (stereo not given in full), for which the z-score is 0.761.

Take `COCCOC(=O)N1C(=O)[C@@]2(c3cc(C#CCC(C(=O)OC)C(=O)OC)ccc31)[C@H](c1ccc(O)cc1)N1[C@H](c3ccccc3)[C@H](c3ccccc3)OC(=O)[C@H]1[C@@H]2C(=O)NC[C@H](O)c1ccccc1`: the z-score is -1.92.

As to `C=CCC(OC(C)=O)[C@@H]1[C@@H](N(Cc2ccc(-c3cccc(C(F)(F)F)c3)o2)C(=O)c2ccc(C)cc2)c2cc(OCCCO)ccc2N1C(=O)Cc1ccc(OC)cc1` (stereo not given in full), the z-score is -0.155.

Turning to `CCCCC(=O)N(CCN1CCOCC1)[C@@H]1CC(C(=O)NCCO)=C[C@H](Oc2c(I)cc(CO)cc2OC)[C@H]1O`, the z-score was 0.135.

On to `O=C1NC(=O)C2C1C=CC(C(O)c1ccccn1)N2Nc1ccc(Cl)cc1Cl` (stereo not given), for which the z-score is -0.588.

As for `C=CCC(OC(C)=O)[C@@H]1[C@@H](N(Cc2ccc(-c3cccc(C(F)(F)F)c3)o2)C(=O)Cc2ccc(OC)cc2)c2cc(OCCCO)ccc2N1C(=O)Cc1ccc2ccccc2c1` (stereo not given in full), the z-score is -0.499.

For the molecule `C=C[C@@H](C)[C@H](O)c1ccc(OCCO)cc1`, the z-score is 0.0554.

For `O=C1O[C@H](c2ccccc2)[C@H](c2ccccc2)N2[C@H]1[C@@H](C(=O)N1CCCCCCC1)[C@]1(C(=O)Nc3ccc(C#CC4(O)CCCCCC4)cc31)[C@H]2c1ccccc1OCCO`, the z-score was -0.0437.

For `O=C1O[C@H](c2ccccc2)[C@H](c2ccccc2)N2[C@H]1[C@@H](C(=O)N1CCCCCCC1)[C@]1(C(=O)Nc3ccc(C#CC4(O)CCCCCC4)cc31)[C@H]2c1ccc(O)cc1`, the z-score is -0.845.

For `COCCOC(=O)N1C(=O)[C@@]2(c3ccccc31)[C@H](c1ccc(OCCO)cc1)N1[C@H](c3ccccc3)[C@H](c3ccccc3)OC(=O)[C@H]1[C@@H]2C(=O)N1CCCCCCC1`, the z-score is -2.74.

Turning to `CC(=O)NCCCC[C@@H]1NC(=O)[C@@H]2C[C@H](C(=O)NCCCCCCN)[C@H](c3cccc(OCCO)c3)N2C1=O`, the z-score is 0.213.

As to `[N-]=[N+]=Nc1ccccc1C[C@]1(C(=O)O)N=C(c2ccc(OCCCO)cc2)O[C@H]1c1ccccc1N=[N+]=[N-]`, the z-score is -2.38.

Regarding `CCN(CC)c1ccc(N2CC=CC34O[C@@H]5/C=C\CCC(C)OC(=O)C5[C@H]3C(=O)N(C(C)CO)[C@@H]4C2=O)cc1` (stereo not given in full), the z-score was 0.86.

Turning to `O=C(O)[C@H]1C[C@H]2C(=O)N[C@@H](Cc3ccccc3)C(=O)N2[C@H]1c1cccc(OCCO)c1`, the z-score is -3.41.

Take `CCCCCCCCCCC(O)C1C=CC2C(=O)N(C)C(=O)C2N1Nc1cc(OC)c(OC)c(OC)c1` (stereo not given): the z-score is -3.8.

With `C=CCN1C(=O)[C@]2(O[C@H](CCO)[C@@H]([Si](C)(C)c3ccc(OC)cc3)[C@@H]2C)c2cc(N3C(=O)COc4ccccc43)ccc21`, the z-score was -2.7.

Turning to `CCOC(=O)C1=CCC(c2ccccc2)N(S(=O)(=O)c2ccc([N+](=O)[O-])cc2)C1` (stereo not given), the z-score is -0.259.

For the molecule `CCOC(=O)C1=C[C@@H](c2ccccc2)N(S(=O)(=O)c2ccc(C)cc2)[C@H]1c1ccccc1`, the z-score is -1.14.

Turning to `C=CCNC(=O)[C@@H]1[C@H]2C(=O)O[C@H](c3ccccc3)[C@H](c3ccccc3)N2[C@H](c2ccc(O)cc2)[C@@]12C(=O)Nc1ccc(C#CCC(C(=O)OC)C(=O)OC)cc12`, the z-score was -3.31.

For the molecule `C=C[C@@H](C)[C@@H](OC(=O)Nc1ccc(SC)cc1)c1ccc(OCCO)cc1`, the z-score is -1.08.

Turning to `COc1cc(NN2C(C(O)c3cc(OC)c(OC)c(OC)c3)C=CC3C(=O)N(c4ccccc4)C(=O)C32)cc(OC)c1OC` (stereo not given), the z-score is -0.881.

In the case of `COc1ccc([Si](C)(C)[C@@H]2[C@@H](CC(=O)N3Cc4ccccc4C[C@H]3CO)O[C@]3(C(=O)N(Cc4ccc(N5CCC5=O)cc4)c4ccccc43)[C@H]2C)cc1`, the z-score is -0.0069.

Consider `CN(C)C(=O)[C@@]1(CCC(=O)OC(C)(C)C)N=C(c2ccc(OCCCO)cc2)O[C@H]1c1ccccc1CN=[N+]=[N-]`, for which the z-score was -0.124.

With `CCOC(=O)C[C@H]1[C@H](OC(=O)c2ccccc2-c2ccccc2)[C@@H](NC(=O)c2ccccc2)c2cc(OCCCO)ccc2N1C(=O)c1ccccc1`, the z-score was -0.162.

As to `CN(C)CCCC[C@@H]1NC(=O)[C@@H]2C[C@H](C(=O)O)[C@H](c3cccc(OCCO)c3)N2C1=O`, the z-score was 0.238.
